Luciferase inh: Photinus pyralis luciferase inhibition; P08659; purified P. pyralis luciferase, luminescence, biochemical; Potency, µM (series often up to 115 µM), usual class: inhibitors; 76,000 tested, 2.5% active; note: nearly all actives have a fitted effect of over 65% in size
Target sequence (P08659 whole entry, looked up): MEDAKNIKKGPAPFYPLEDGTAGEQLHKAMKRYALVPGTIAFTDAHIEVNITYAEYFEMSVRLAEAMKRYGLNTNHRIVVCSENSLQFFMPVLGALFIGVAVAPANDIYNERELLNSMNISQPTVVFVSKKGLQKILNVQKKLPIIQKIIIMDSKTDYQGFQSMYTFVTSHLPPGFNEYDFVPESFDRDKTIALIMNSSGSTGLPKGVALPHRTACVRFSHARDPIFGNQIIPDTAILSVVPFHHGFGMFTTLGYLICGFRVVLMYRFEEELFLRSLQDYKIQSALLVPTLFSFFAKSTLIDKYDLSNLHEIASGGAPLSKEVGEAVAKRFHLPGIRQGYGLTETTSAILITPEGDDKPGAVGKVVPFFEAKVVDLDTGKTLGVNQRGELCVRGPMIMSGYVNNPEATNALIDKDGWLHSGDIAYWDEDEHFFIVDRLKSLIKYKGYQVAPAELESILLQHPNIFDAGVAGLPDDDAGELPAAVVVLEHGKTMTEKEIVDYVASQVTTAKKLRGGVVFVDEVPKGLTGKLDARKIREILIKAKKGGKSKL
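Cell-free enzyme assay, 10nM P. pyralis luciferase, luciferin and ATP each at 10uM. Inhibition profiled over a 6-point titration, read as luminescence.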
GPT2 inhibitor: GPT2 alanine aminotransferase inhibition. Q8TD30. Recombinant GPT2, coupled pyruvate oxidase/HRP Amplex Red fluorescence. Potency, µM (top dose mostly 57.7 µM), actives largely listed as inhibitors. 100,000 tested, 0.25% active. AID 1671188; note: nearly all actives have a fitted effect of over 60% in size
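Inhibition is scored from Amplex Red fluorescence generated when pyruvate oxidase and HRP act on pyruvate released by GPT2. Reactions contain 10ng/uL enzyme, 250uM a-KG and 2mM L-alanine and run 30 min at room temperature.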
NPR1 antag: antagonists of human natriuretic peptide receptor Npr1 | P16066 | HEK293 hNpr1 GloSensor cGMP, ANP-stimulated luminescence | Potency, µM (titrated, usually from 46.3 µM), most hits filed as inhibitors | 76,000 tested, 1.6% active; calls by dose curve; note: nearly all actives have a fitted effect of over 60% in size
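HEK293 cells stably expressing human Npr1 and cGMP GloSensor pGS-40F, loaded 2 h with 2% GloSensor reagent, given compound 30 min at room temperature. Luminescence read before and 20 min after 0.1 nM hNppA.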
NIH3T3 tox: kills NIH 3T3 cells; Potency, µM (titrated, usually from 96.7 µM), usual class: inhibitors; 94,000 tested, 4.3% active; NIH 3T3 viability, CellTiter-Glo ATP luminescence, 48-72 h; AID 1345082; note: nearly all actives have a fitted effect of over 55% in size
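Cells were seeded at 400 per well, treated with pin-transferred compound, and kept 48 or 72 hr at 37 °C before CellTiter-Glo addition and luminescence imaging of cellular ATP.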
HEK cytotox: kills HEK 293 cells | 94,000 tested, 6.6% active | AID 1345083 | HEK 293 viability, ATP luminescence (CellTiter-Glo), 48-72 h | Potency, µM (top dose mostly 115 µM), hits mostly inhibitors; note: nearly all actives have a fitted effect of over 60% in size
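Luminescence from cellular ATP, measured with CellTiter-Glo, indicates HEK 293 viability. Cells plated at 250 cells/well are treated with compound for 48 or 72 hr at 37 degree Celsius before reagent addition.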
NPR1 antag cnf: hNpr1 antagonism, confirmation assay; AID 1347044; shares compounds with NPR1 antag; Potency, µM (top dose mostly 57.6 µM), most hits filed as inhibitors; 1,400 tested, 76% active; HEK293 hNpr1 cGMP GloSensor luminescence, ANP-stimulated; calls by dose curve; note: nearly all actives have a fitted effect of over 70% in size
Npr2 selectivity: hNpr2 antagonism, selectivity versus Npr1 | shares compounds with NPR1 antag | HEK293 hNpr2 GloSensor cGMP luminescence, CNP-stimulated | Potency, µM (doses to about 57.6 µM), actives largely listed as inhibitors | 1,400 tested, 67% active; calls by dose curve; note: nearly all actives have a fitted effect of over 70% in size
FLuc counter: inhibits firefly luciferase, false Npr1 antagonist flag | 1,400 tested, 0.7% active | shares compounds with NPR1 antag | AID 1347047 | purified FLuc enzyme, luminescence, Km substrate | Potency, µM (highest dose often 57.6 µM), actives largely listed as inhibitors
GloSensor ctrl: counter-screen for Npr1 antagonists: GloSensor control cell line. shares compounds with NPR1 antag. 1,400 tested, 69% active. AID 1347051. Potency, µM (doses to about 57.6 µM), actives largely listed as inhibitors. HEK293 GloSensor cGMP, SNP-stimulated, luminescence; calls by dose curve; note: nearly all actives have a fitted effect of over 70% in size
Of the large screens only hits and unclear results are named; the others gave an inactive call (follow-up assays come after a bar, where shown); ! = not confirmed by another sample. Rows were chosen to be rich in hits. Some 10% of all compounds tested hit in one or more screens of this group. Unless noted, calls come from the whole dose curve; as a rule, active = well fitted curve in the direction sought with a large enough effect; inconclusive = small, poorly fitted or top-dose-only effect, or another doubt; inactive = no such curve, though single readings can be large; an effect the other way counts as inactive or inconclusive.

O=C(CN1C(=O)NC(c2ccc(Cl)cc2)C2=C1COC2=O)Nc1cccc(C(F)(F)F)c1 (configuration not stated)	NPR1 antag inconclusive, NIH3T3 tox inconclusive, HEK cytotox inconclusive | NPR1 antag cnf inconclusive | Npr2 selectivity inconclusive | FLuc counter inactive | GloSensor ctrl inconclusive
O=C(CCCc1ccccc1)N1CCCC(Cc2nc(C3CCOCC3)no2)C1 (configuration not stated)	NIH3T3 tox inconclusive, HEK cytotox inconclusive
O[C@H]1[C@H](NCC2CCCCC2)[C@H]2CO[C@H](O2)[C@@H]1Sc1ccccc1	NIH3T3 tox inconclusive, HEK cytotox inconclusive
CCOC(=O)N1CCCC1c1noc2nc(C)cc(C(=O)NC)c12 (configuration not stated)	none (no result: Luciferase inh, GPT2 inhibitor, NPR1 antag)
COc1ccc(C2Cn3nnc(-c4noc(C5CCCCC5)n4)c3CO2)cc1 (configuration not stated)	none | NPR1 antag cnf inconclusive | Npr2 selectivity inconclusive | FLuc counter inactive | GloSensor ctrl inactive
O=C(N[C@H]1CCN2C(=O)c3cc(-c4cccs4)ccc3NC(=O)[C@H]12)c1cccc(F)c1	NIH3T3 tox inconclusive
COc1ccc(NC(=O)c2ccc3c(c2)N(S(=O)(=O)c2ccccc2)CC3)cc1	NPR1 antag 10µM, HEK cytotox inconclusive | NPR1 antag cnf 24µM | Npr2 selectivity 24µM | FLuc counter inactive | GloSensor ctrl 22µM
COc1ccccc1CNC(=O)C1CCc2ncc(-c3ccsc3)n2C1 (configuration not stated)	HEK cytotox inconclusive | NPR1 antag cnf inconclusive | Npr2 selectivity inactive | FLuc counter inactive | GloSensor ctrl inactive
O=C1N(Cc2ccc(F)cc2)C[C@H]2CN(Cc3ccc(C(F)(F)F)cc3)CCN12	GPT2 inhibitor inconclusive, NPR1 antag 10µM, NIH3T3 tox inconclusive, HEK cytotox inconclusive | NPR1 antag cnf 11µM | Npr2 selectivity 16µM | FLuc counter inactive | GloSensor ctrl 8.9µM
O=C(O)CCC(=O)N[C@H]1CCN2C(=O)c3cc(/C=C/c4ccccc4)ccc3NC(=O)[C@H]12	Luciferase inh inconclusive
Oc1cccc(-c2cc(C[C@@H]3CC[C@H](O)[C@@H](CNC4CCC4)O3)no2)c1	NPR1 antag inconclusive | NPR1 antag cnf inconclusive | Npr2 selectivity inactive | FLuc counter inactive | GloSensor ctrl inactive
c1ccc(CCCCn2ccnc2-c2cc3n(n2)CCCNC3)cc1	NIH3T3 tox inconclusive
CCCCCC(=O)N1C[C@@H](C(N)=O)[C@@H]2Oc3ccc(Cl)cc3[C@@H]21	HEK cytotox inconclusive (no result: Luciferase inh, GPT2 inhibitor, NPR1 antag)
COc1ccc(C2(C(=O)N3CCC(Cc4nc(-c5ccc(F)cc5)no4)CC3)CC2)cc1	NPR1 antag 5.6µM, NIH3T3 tox inconclusive, HEK cytotox inconclusive | NPR1 antag cnf 4.8µM | Npr2 selectivity 6.1µM | FLuc counter inactive | GloSensor ctrl 6.1µM
O=C1CCN(C(=O)C2CCCC2)CCCC(c2nc(-c3ccccc3)no2)CCN1 (configuration not stated)	HEK cytotox inconclusive
CO[C@H]1C(=O)N(C(C)C)[C@H]1C1CCN(C(=O)c2cc(C)n(C)n2)CC1	none (no result: Luciferase inh, NPR1 antag)
CCOc1ccccc1C1NC(=O)N(CC(=O)Nc2cccc(C(F)(F)F)c2)C2=C1C(=O)OC2 (configuration not stated)	NPR1 antag inconclusive, NIH3T3 tox 45µM, HEK cytotox inconclusive | NPR1 antag cnf inconclusive | Npr2 selectivity inactive | FLuc counter inactive | GloSensor ctrl inconclusive
O=C(Nc1ccc2c(N3CCCC3)ncnc2c1)c1ccc(Br)cc1	Luciferase inh inconclusive, NIH3T3 tox inconclusive, HEK cytotox inconclusive
CC(=O)N1CCN(c2nc3c(s2)CC(C(=O)Nc2cc(F)cc(F)c2)CC3)CC1 (configuration not stated)	NPR1 antag 10µM, NIH3T3 tox inconclusive, HEK cytotox 10µM | NPR1 antag cnf 17µM | Npr2 selectivity 19µM | FLuc counter inactive | GloSensor ctrl 11µM
O=C1N(C2CCCCC2)C[C@H]2CN(Cc3ccc(C(F)(F)F)cc3)CCN12	NPR1 antag 13µM, NIH3T3 tox inconclusive, HEK cytotox inconclusive | NPR1 antag cnf 16µM | Npr2 selectivity 20µM | FLuc counter inactive | GloSensor ctrl 16µM
COc1cccc(CNC(=O)N2CCC(Oc3ncccc3C(=O)N3CCCCC3)C2)c1 (configuration not stated)	none
CSCc1nc(CNc2nc(C3CCCC3)nc3c2cnn3C)cs1	NPR1 antag 8.91µM, NIH3T3 tox inconclusive, HEK cytotox 25.1µM | NPR1 antag cnf 15.3µM | Npr2 selectivity 19.3µM | FLuc counter inactive | GloSensor ctrl 12.2µM
COc1ccccc1C(=O)N1CC(Oc2ccc(-c3nc(-c4ccccc4)no3)cc2)C1	NPR1 antag 11.2µM, NIH3T3 tox inconclusive, HEK cytotox inconclusive | NPR1 antag cnf 24.3µM | Npr2 selectivity 24.3µM | FLuc counter inactive | GloSensor ctrl 21.7µM
O=C(CCc1cc2ccccc2[nH]c1=O)NCCN1CCc2ccccc2C1	none
O=C(c1ccc(OC(F)(F)F)cc1)N1CCN(c2cc(-c3ccc(Cl)cc3)[nH]n2)CC1	NPR1 antag 11µM, NIH3T3 tox 18µM, HEK cytotox 32µM | NPR1 antag cnf 19µM | Npr2 selectivity 22µM | FLuc counter inactive | GloSensor ctrl 19µM
COc1ccc(-n2nc(C3CCN(Cc4cccc5ccccc45)CC3)[nH]c2=O)cc1	GPT2 inhibitor inconclusive, NPR1 antag 11µM, NIH3T3 tox inconclusive, HEK cytotox inconclusive | NPR1 antag cnf 24µM | Npr2 selectivity 24µM | FLuc counter inactive | GloSensor ctrl 27µM
COc1cccc(-c2ccc(CN3CCCC(c4nc5ccc(C)cc5c(=O)[nH]4)C3)cc2)c1 (configuration not stated)	NPR1 antag 11.2µM, NIH3T3 tox 28.2µM!, HEK cytotox 25.1µM | NPR1 antag cnf 17.2µM | Npr2 selectivity 21.7µM | FLuc counter inactive | GloSensor ctrl 17.2µM
CCN(CC)C(=O)CCc1c(C)nn(-c2ccc(F)cc2)c1Oc1ccccc1F	NIH3T3 tox inconclusive, HEK cytotox inconclusive
CN(Cc1cccc(C(=O)Nc2cccc(C#N)c2)c1)CC1COCCO1 (configuration not stated)	NPR1 antag inconclusive, HEK cytotox inconclusive | NPR1 antag cnf inconclusive | Npr2 selectivity inconclusive | FLuc counter inactive | GloSensor ctrl inactive
